38 molecules from PubChem BioAssay (NCATS) can be followed below.

“And” between values parts separate entries of the source, which are not always exact repeats. Identical values can stand only once. Inconclusive results are not listed. Unmarked numbers belong to inactive results. The source made the active and inactive calls. The call rests on the fitted dose curve; in most records, active means well fitted curve in either direction with a large enough effect (not every such curve was filed as active); inconclusive means small, poorly fitted or top-dose-only effect, or another doubt; inactive means flat fitted curve, though single readings scatter. Residues, ends and D or L forms follow the SMILES beside them. *: point of attachment. Cbz = O=C(OCc1ccccc1)*
On the % scale 0 is the no-effect control and ±100 the full control effect.

One experiment is described as follows: NFAT Signaling Pathway (AID 444). The conditions noted are these: Jurkat NFAT-bla M1, carbachol, beta-lactamase ratio, 5 h; at 17.2 µM (top of the series). The source says:
NCGC Assay Overview: The nuclear factor of activated T cells (NFAT) family of transcription factors has been found primarily in most immune system cells and some other non-immune cells. NFAT plays the immunomodulatory role, primarily in T-cell activation and differentiation. NFAT target genes are also involved in the regulation of apoptosis and differentiation in non-immune cell types. The NFAT sequence was engineered to the upstream of the ?-lactamase reporter gene and transfected into Jurkat cells with co-transfection of muscarinic receptor1 [provided by Invitrogen Corp]. When an extracellular stimulus, such as carbachol, binds to the GPCR M1 receptor, it stimulates a signaling cascade that activates NFAT response element and ?-lactamase expression by phosphorylating the NFAT binding protein. This cell based ?-lactamase reporter gene assay can accurately monitor any changes occurring along the NFAT pathway, and can be used for screening small molecule inhibitor or activator upon activation by carbachol EC50 concentration. A small molecular library were screened in a titration series resulting in AC50s (can be either IC50s or EC50s).
NCGC Assay Protocol Summary: The cells were prepared in RPMI 1640 medium containing 0.1% dialyzed FBS and 25 mM HEPES at 1.6 x 10^6cell/ml. The assay was performed in 1536-well plate format as follows: 5 ul of cell preparation 23 nl of compounds 1ul of carbachol (final concentration 1 uM) Briefly centrifuge the plates and incubate at 37 °C for 5 hours 1 ul of CCF4 dye mixture Incubate the plates at RT for 1 hour Read the plate in EnVision plate reader (Ex= 405nm, and Em1=460nm and Em2=530nm). The %Activity was determined from the ratio of 460nm/530nm. Data normalization and AC50 calculations were accomplished using GeneData software.
In the case of `CC(C)NC[C@H](O)COc1ccc(CC(N)=O)cc1`, the activity change, negative = inhibition is -9.34% and -0.713%. On the same count and under the same terms, for `O=C(O)c1cc2cc(F)ccc2[nH]1` the value was -6.32%.

Still in this experiment, the particulars now being: Jurkat NFAT-bla M1, carbachol, beta-lactamase ratio, 5 h; at 38 µM (top of the series).
As for `CC(C)NC[C@H](O)COc1ccc(CC(N)=O)cc1`, the activity change, negative = inhibition was -2.26% and 6.34% and 5.93%. As for `O=C(O)c1cc2cc(F)ccc2[nH]1`, the activity change, negative = inhibition is -3.11%.

Still in this experiment, the particulars now being: Jurkat NFAT-bla M1, carbachol, beta-lactamase ratio, 5 h; at 38 µM (top of the series) unless noted.
Take `C[N+](C)(C)CC=O`: the activity change, negative = inhibition is -6.7%.

Take `NC(N)=NC(N)=Nc1ccccc1`: the activity change, negative = inhibition was 7.27%. On the same count and under the same terms, the value for `O=c1cc(-c2ccccc2)[nH]c2nc(Cl)ccc12` was -13%; that for `CC(C)(CO)Cc1cc(C(C)(C)C)c(O)c(C(C)(C)C)c1` was -10.6%. With `CSC(=N)N`, the activity change, negative = inhibition is 4.79%.

With `S=C(S)N1CCCC1`, the activity change, negative = inhibition was -9.46%. Consider `O=c1oc(Cl)c(Cl)c2ccccc12`, for which the activity change, negative = inhibition is -53.3% (active). In the case of `COc1ccccc1N1CCN(CCCCNC(=O)c2ccc3ccccc3c2)CC1`, the activity change, negative = inhibition was -13.3%. Same read-out and setting: for `CN[C@H](CC(=O)O)C(=O)O` the value was 0.454%; for `NC(=O)c1ccccc1`, 20.6%. The same measure, in the same setting: the value for `CC(C)[C@H](NC(=O)OCc1ccccc1)C(=O)N[C@H](C=O)Cc1ccccc1` (Cbz-Val-Phe-aldehyde) was -9.23%; that for `O=C(N[C@@H](Cc1ccccc1)C(=O)CCl)OCc1ccccc1` was -11.8% (active). Still for that read-out and setting: for `N#CC(C#N)=C(N)/C(C#N)=C/c1ccc(O)cc1` the value was 3.6%; for `Nc1nc2ccc(Cl)cc2c2nc(-c3ccco3)nn12`, 19.6%; for `c1ccc2nc(C3=NCCN3)ccc2c1`, -13%. Take `C#CCn1c(=O)c2c(ncn2C)n(C)c1=O`: the activity change, negative = inhibition was 5.67%.

Turning to `N#Cc1cc2nc(O)c(O)nc2cc1[N+](=O)[O-]`, the activity change, negative = inhibition is 10.2%. On the same count and under the same terms, for `OC1(c2ccc(Cl)cc2)CCN(Cc2c[nH]c3ccccc23)CC1` the value was 8.51%; for `N#C/C(=C\c1ccc(O)c(O)c1)C(=O)NCCCNC(=O)/C(C#N)=C/c1ccc(O)c(O)c1`, 7.05%; for `Cn1c(=O)c2[nH]c(-c3ccc(S(=O)(=O)O)cc3)nc2n(C)c1=O`, 8.07%. The same measure, in the same setting: for `NCCS(=O)O` the value was 3.37%; for `NS(=O)(=O)c1cccc2c1c([N+](=O)[O-])cc1nc(O)c(O)nc12`, 5.62%. Same read-out and setting: the value for `COc1cc2c(CCNC(C)=O)c[nH]c2cc1O` was 3.14%. As to `O=[N+]([O-])c1cccc2c(Br)[nH]nc12`, the activity change, negative = inhibition was -9.63%. With `NC(=O)CNCCC(c1ccccc1)c1ccccc1`, the activity change, negative = inhibition was 1.39%. Same read-out and setting: for `C[C@](Cc1ccc(O)c(O)c1)(NN)C(=O)O` the value was 8.6%; for `Cc1nc(N=Nc2ccc(C(=O)O)cc2)c(COP(=O)(O)O)c(C=O)c1O`, 7.15%. On to `Nc1ccc(N2C(=O)c3ccccc3C2=O)c(Cl)c1`, for which the activity change, negative = inhibition is 7.18%. The same measure, in the same setting: the value for `NC(N)=NC(N)=Nc1cccc(Cl)c1` was 7.69%; that for `COc1ccc2c(c1)c(CC(=O)O)c(C)n2Cc1ccc(Cl)cc1` was -4.65%. On the same count and under the same terms, the value for `CC1CNCCN1S(=O)(=O)c1cccc2cnccc12` (stereo not given) was 4.83% [at 17.2 µM].

With `O=C(O)/C(=C/c1c(C(=O)O)[nH]c2cc(Cl)cc(Cl)c12)c1ccccc1`, the activity change, negative = inhibition is -3.51%. As to `Cn1c(=O)[nH]c2ncn(C)c2c1=O`, the activity change, negative = inhibition is -1.89%. Same read-out and setting: the value for `N=C(N)c1ccccc1` was -2.62%.

Turning to `CC(C)Cn1c(=O)n(C)c(=O)c2[nH]cnc21`, the activity change, negative = inhibition is -7.31%. Same read-out and setting: for `Cc1cc2c(cc1Cl)N(C(=O)Nc1ccnc3ccccc13)CC2` the value was 4.5%.
